The campaign covered roughly 5,900 compounds. About 140 (2.4%) were called active. No stated cut-off is given here; in the data, active means binding response below about 16% or above about 210%; inactive means in between. What follows is part of a selection rich in actives, with near analogues and random picks from the rest.

The target in the experiment is Mitogen-activated protein kinase kinase kinase 2 (Homo sapiens) (UniProt Q9Y2U5). The experiment is described as follows: wildtype MEKK2 PB1-MEK5 interaction enhancers or blockers – biochemical, single concentration, multiplex bead flow cytometry, confirmation (AID 1892). The settings on record: Alexa488-MEK5 binding to MEKK2 WT, at 10 µM, actives lie on both sides.
Turning to `COc1ccccc1N1CCN(CCCCOc2ccc(F)cc2)CC1`, the binding response (% of control) was 109% (inactive).

Regarding `COc1cc(-c2nc(-c3ccncc3)no2)cc(OC)c1OC`, the binding response (% of control) was 104% (inactive).

In the case of `CCOC(=O)c1c(NC(=O)c2ccc(S(=O)(=O)N(C)CC3CCCO3)cc2)sc2c1CC(C)(C)NC2(C)C` (stereo not drawn), the binding response (% of control) was 121% (inactive).

On to `CC1CCN(C2=NC(=O)/C(=C/c3cn[nH]c3-c3ccccc3)S2)CC1`, for which the binding response (% of control) is 94% (inactive).

Regarding `O=C(O)C1CCN(c2ccc([N+](=O)[O-])cc2[N+](=O)[O-])CC1`, the binding response (% of control) is 103% (inactive).

Consider `CCc1ccc(-c2nn(-c3ccccc3)cc2CSC(=N)N)cc1`, for which the binding response (% of control) is 210% (active).

For `O=C(NCCCN1CCCCCC1)c1ccc(N2CCCC2=O)cc1`, the binding response (% of control) was 156% (inactive).

With `CCN(CC)C(=O)CC(c1ccc2c(c1)OCO2)c1c(OC)cc(OC)c2c(-c3ccccc3)cc(=O)oc12` (stereo not drawn), the binding response (% of control) is 99% (inactive).

Take `CN(C)CCCNC(=O)c1cc(C(=O)Cc2ccc(Cl)cc2)c[nH]1`: the binding response (% of control) is 106% (inactive).

With `C/C(=N\NC(=O)CNC(=O)C(c1ccccc1)c1ccccc1)c1ccc(C)cc1`, the binding response (% of control) was 106% (inactive).

`c1ccc(Nc2nc(N3CCOCC3)c3ccccc3n2)cc1`: the binding response (% of control) was 124% (inactive).

For the compound `Cn1c(SCc2nc3ccccc3s2)nnc1-c1ccc2c(c1)OCO2`, the binding response (% of control) is 102% (inactive).

In the case of `O=C1Nc2ccc(Br)cc2/C1=N/N=C/C1=C(N2CCOCC2)C(=C\c2ccccc2)/CC1`, the binding response (% of control) was 47% (inactive).

As to `Cc1nn(-c2ccccc2)c(NC(=O)c2cccs2)c(-c2ccc(Cl)cc2)c1=O`, the binding response (% of control) was 101% (inactive).

Regarding `COc1cc(Br)c(-c2sc(Nc3ccccc3)n[n+]2-c2ccccc2)cc1OC`, the binding response (% of control) was 134% (inactive).

Regarding `O=C(NCCCN1CCN(c2ccc(F)cc2)CC1)Nc1ccc([N+](=O)[O-])cc1`, the binding response (% of control) is 129% (inactive).

For the compound `C=CCN1C=C2C(=O)C(C)(OC(=O)CCc3ccccc3)C(=O)C=C2C=C1c1ccc(C#N)cc1` (stereo not drawn), the binding response (% of control) was 98% (inactive).

Consider `COc1ccc(C2CC(c3cccs3)=NN2c2nc(C)c(C(C)=O)s2)cc1OC` (stereo not drawn), for which the binding response (% of control) was 82% (inactive).

Turning to `Cc1ccccc1C(=O)NNC(=O)CN1C(=O)c2ccccc2C1=O`, the binding response (% of control) is 92% (inactive).

As for `Cc1cc(C)nc(-n2ncc3c2CC(c2ccc(C(C)C)cc2)CC3=O)n1` (stereo not drawn), the binding response (% of control) is 102% (inactive).

Regarding `CCOC(=O)N1CCN(CC(=O)n2c(C)c(C)c3ccccc32)CC1`, the binding response (% of control) is 93% (inactive).

In the case of `FC(F)(F)c1cccc(N/N=C/c2ccccc2)c1`, the binding response (% of control) was 151% (inactive).

As for `COc1cc2c(cc1OC)CN(C(=O)c1ccc(S(=O)(=O)N3CCCCCC3)cc1)CC2`, the binding response (% of control) was 97% (inactive).

For the compound `Cc1ccc(S(=O)(=O)/N=S(\C)C(C)C)cc1` (stereo not drawn), the binding response (% of control) was 101% (inactive).

On to `Cn1c(C(=O)NCCCN2CCCCC2)cc2sccc21`, for which the binding response (% of control) was 119% (inactive).

Regarding `COc1ccc(NC(=O)Cn2nnc(C(=O)NCCc3ccc(OC)c(OC)c3)c2N)cc1`, the binding response (% of control) is 98% (inactive).

`Cc1onc(-c2ccccc2Cl)c1C(=O)OCC(=O)c1ccccc1`: the binding response (% of control) is 94% (inactive).

`CN1CCN(/N=C/c2ccc(C#N)cc2)CC1`: the binding response (% of control) was 92% (inactive).

Regarding `O=C(CN1CCN(C(=O)c2ccco2)CC1)Nc1ccc(Cl)c(C(F)(F)F)c1`, the binding response (% of control) was 112% (inactive).

As to `COc1cccc(C2CC(c3ccccc3)=NN2S(=O)(=O)c2ccccc2)c1OC` (stereo not drawn), the binding response (% of control) is 98% (inactive).

With `O=C(O)c1cc(Cl)c(Cl)cc1C(=O)Nc1cccc2ncccc12`, the binding response (% of control) is 99% (inactive).

For the compound `C[N+](C)(C)CCNC(=O)c1c(O)c2c([nH]c1=O)CCCC2`, the binding response (% of control) is 101% (inactive).

In the case of `N/C(=N\OS(=O)(=O)c1cccc([N+](=O)[O-])c1)c1ccncc1`, the binding response (% of control) was 103% (inactive).

In the case of `Cc1ccc(NC(=S)N(CCCN2CCCC2)Cc2cccn2Cc2ccc(Cl)cc2)cc1`, the binding response (% of control) was 160% (inactive).

As to `CN(C)CCCN(C(=O)COc1ccccc1)c1nc2c(Cl)cccc2s1`, the binding response (% of control) is 133% (inactive).

For `Cc1no[n+]([O-])c1COc1ccccc1/C=C1\NC(=S)NC1=O`, the binding response (% of control) was 99% (inactive).

For `Cc1c(C#N)c2ncn(CC#N)c(=O)c2n1-c1ccccc1`, the binding response (% of control) is 99% (inactive).

For `CC(C)(C)NC(=O)c1cccc(NC(=O)Cc2ccc(Br)cc2)c1`, the binding response (% of control) is 100% (inactive).

Regarding `O=C(NCCC1=CCCCC1)c1ccc(Cl)c([N+](=O)[O-])c1`, the binding response (% of control) was 105% (inactive).

As to `O=C(Nc1ccc2ccccc2c1)Nc1ccc2snnc2c1`, the binding response (% of control) was 155% (inactive).

Turning to `CCOC(=O)/C(C#N)=C/c1ccc(OCC(=O)Nc2ccccc2)c(OC)c1`, the binding response (% of control) is 103% (inactive).

`NC(N)=N/N=C/c1ccc(OCc2ccc(Cl)cc2Cl)cc1`: the binding response (% of control) is 234% (active).

On to `CCOc1nnc(C)c2c(C)n(-c3cccc(Cl)c3)nc12`, for which the binding response (% of control) was 86% (inactive).

Turning to `N#C/C(=C\C1=C(N2CCOCC2)C(=C\c2ccccc2)/CC1)C(=O)Nc1ccccc1F`, the binding response (% of control) is 10% [inhibitor] (active).

Take `Cc1ccccc1-c1ccc(Nc2ccc(C(=O)N3CCOCC3)cc2)nn1`: the binding response (% of control) is 103% (inactive).

On to `C=CCn1c(P(C)(=O)O)nc2ccccc21`, for which the binding response (% of control) is 95% (inactive).

On to `CC1(C)OC(=O)N2CCc3ccccc3C21C` (stereo not drawn), for which the binding response (% of control) is 101% (inactive).

On to `O=c1c2ccccc2c(-c2ccccc2)nn1Cc1ccccc1`, for which the binding response (% of control) is 100% (inactive).

Turning to `O=C(c1ccc(Br)o1)N(c1ccccn1)C1CCCCC1`, the binding response (% of control) is 101% (inactive).

As to `CCN(CC)CCOc1ccc2c(c1)C(=NNC(=O)c1ccccn1)c1cc(OCCN(CC)CC)ccc1-2`, the binding response (% of control) was 210% (active).

For the compound `O=C(c1ccco1)N1CCN(c2cccc(Cl)c2)CC1`, the binding response (% of control) was 93% (inactive).

For the compound `O=C(Nc1ccc(Cl)cn1)c1cnn2cccnc12`, the binding response (% of control) is 108% (inactive).

For `COc1cccc(/C(C)=N/Nc2ncc(Cl)cc2Cl)c1`, the binding response (% of control) was 100% (inactive).

Turning to `O=C(Cc1cccc2ccccc12)Nc1ccc2oc(-c3ccccc3)nc2c1`, the binding response (% of control) is 115% (inactive).

Consider `COc1ccc(-c2[nH]ncc2CN(C)Cc2c(C)n[nH]c2C)c(OC)c1`, for which the binding response (% of control) is 108% (inactive).

Take `CCn1cc(CN2CCC(C(=O)Nc3cccc(-c4cccc(Cl)c4)c3)CC2)cn1`: the binding response (% of control) is 182% (inactive).

Consider `Cc1cccc(-c2ncc(CN3CCC(CO)(CCCc4ccccc4)CC3)cn2)c1`, for which the binding response (% of control) is 131% (inactive).

As to `CCCc1nnc(SCC(=O)N2C(C)CCCC2C)n1CC` (stereo not drawn), the binding response (% of control) was 110% (inactive).

The record behind these values is PubChem BioAssay AID1892 (NMMLSC, 2009).
